{"source": "PubChem BioAssay AID588342", "about": "(National Center for Advancing Translational Sciences (NCATS), 2011)", "note": "Among all 360,000 compounds or so, about 25,000 (6.9%) were called active. Another 9% or so got no clear call; they are omitted. The full list was thinned out, with actives kept by preference. A number with no mark means an inactive call. The call rests on the fitted dose curve; in most records, active means well fitted inhibition curve with a large enough effect; inconclusive means small, poorly fitted or top-dose-only effect; inactive means flat fitted curve, though single readings scatter. Potency means the concentration at half of the fitted maximal effect.", "data": [{"target": "Luciferin 4-monooxygenase (Photinus pyralis) (UniProt P08659)", "sequence (P08659 whole entry, looked up)": "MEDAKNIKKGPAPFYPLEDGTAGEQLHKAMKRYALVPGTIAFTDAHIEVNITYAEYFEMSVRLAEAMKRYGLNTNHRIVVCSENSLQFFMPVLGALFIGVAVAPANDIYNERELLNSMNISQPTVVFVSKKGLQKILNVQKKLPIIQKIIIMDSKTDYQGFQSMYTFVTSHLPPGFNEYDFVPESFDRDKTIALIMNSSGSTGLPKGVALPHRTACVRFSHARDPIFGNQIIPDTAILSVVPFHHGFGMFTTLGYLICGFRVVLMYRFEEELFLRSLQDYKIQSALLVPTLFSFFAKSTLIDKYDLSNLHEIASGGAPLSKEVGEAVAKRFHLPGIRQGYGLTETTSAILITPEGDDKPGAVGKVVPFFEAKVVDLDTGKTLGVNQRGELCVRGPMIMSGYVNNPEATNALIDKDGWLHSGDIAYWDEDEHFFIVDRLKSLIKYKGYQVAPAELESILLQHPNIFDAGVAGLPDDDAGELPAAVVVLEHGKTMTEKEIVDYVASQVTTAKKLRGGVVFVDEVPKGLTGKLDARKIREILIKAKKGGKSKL", "experiment": "qHTS profiling assay for firefly luciferase inhibitor/activator using purifed enzyme and Km concentrations of substrates (counterscreen for miR-21 project); further: nearly all actives have a fitted effect of over 55% in size;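 on activity change, negative = inhibition: plate controls were vehicle for no effect and reference inhibitor for full effect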", "conditions": "purified FLuc, luminescence inhibition; series mostly up to 57.5 µM; activity change, negative = inhibition: at the top concentration", "procedure,_shortened": "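Biochemical qHTS of compounds, final roughly 60 µM downward over six points, against 10 nM purified firefly luciferase using Km concentrations of substrates (10 uM D-luciferin, 10 uM ATP) in Tris acetate pH 7.5 buffer; luminescence output.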", "values": [{"smiles": "CCCn1nc(C(=O)OCc2nc(N)nc(Nc3ccccc3C)n2)c2ccccc2c1=O", "activity change, negative = inhibition": "-1.32%"}, {"smiles": "N#Cc1ccc(C2=CC(=O)C[C@H](c3ccc(Cl)cc3)C2)cc1", "activity change, negative = inhibition": "-16.3%"}, {"smiles": "Cc1cc(C)nc(N2CCC(C(=O)Nc3ccc4c(c3)OCCO4)CC2)n1", "activity change, negative = inhibition": "-8.26%"}, {"smiles": "O=C(COc1ccc2oc3c(c2c1)CCCC3)Nc1ccccn1", "Potency": "1.07 µM (active)"}, {"smiles": "CN(C)c1nc(Nc2ccc(Cl)c(Cl)c2)nc(N(C)C)n1", "activity change, negative = inhibition": "0.513%"}, {"smiles": "CCCc1ccc(OCc2ccc(C(=O)N/N=C/c3cccc([N+](=O)[O-])c3)o2)c(OC)c1", "activity change, negative = inhibition": "0.233%"}, {"smiles": "COc1ccc(N2CCN(S(=O)(=O)c3ccc4c(c3)N(C(C)=O)CCO4)CC2)cc1", "activity change, negative = inhibition": "1.92%"}, {"smiles": "CCCCSc1nnc2c(n1)OC=Nc1ccccc1-2", "Potency": "23.9 µM (active)"}, {"smiles": "CCc1nnc(NC(=O)Cc2cccs2)s1", "activity change, negative = inhibition": "-1.84%"}, {"smiles": "Cc1onc(-c2ccccc2)c1C(=O)Nc1ccccc1C#N", "activity change, negative = inhibition": "9.37%"}, {"smiles": "COc1ccc(OC)c(CNC(=O)c2c3c(nc4ccccc24)C(=O)N(C2CCCCC2)C3)c1", "activity change, negative = inhibition": "-2.95%"}, {"smiles": "CCC1CN(S(=O)(=O)c2cc(-c3cc(C)no3)ccc2C)c2cc(C)ccc2O1", "note": "(centres undefined)", "activity change, negative = inhibition": "-4.43%"}, {"smiles": "COc1ccc(CC(=O)Nc2ccc3c(c2)CCC3)cc1S(=O)(=O)N1CCOCC1", "activity change, negative = inhibition": "-5.57%"}, {"smiles": "COCCN(C(=O)c1ccco1)c1nnc(-c2ccc(OC)cc2)s1", "Potency": "21.3 µM (active)"}, {"smiles": "COc1ccc(C(=O)Nc2ccc(-n3nncc3-c3ccccc3)cc2)cc1OC", "activity change, negative = inhibition": "-9.43%"}, {"smiles": "CCOc1cc2[nH]c(=O)n(Cc3ccc(C(=O)NCCN(CC)CC)cc3)c(=O)c2cc1OCC", "activity change, negative = inhibition": "1.65%"}, {"smiles": "CC1(C(=O)N/N=C/c2cc3c(cc2Br)OCO3)CC1(Br)Br", "note": "(centres undefined)", "activity change, negative = inhibition": "-1.53%"}, {"smiles": "CC(=O)c1cccc(NC(=O)[C@@H](NC(N)=O)C(C)C)c1", "activity change, negative = inhibition": "-1.72%"}, {"smiles": "CN(C)c1ccc(/C=N/NC(=O)c2ccc(Cn3cc(Br)cn3)o2)cc1", "Potency": "9.53 µM (active)"}, {"smiles": "CCN(CC)C(=O)CSC1c2ccccc2C(=O)N1c1ccccc1", "note": "(centres undefined)", "activity change, negative = inhibition": "-6.61%"}, {"smiles": "O=C(COC(=O)/C=C/c1cccs1)NC1CCCCC1", "activity change, negative = inhibition": "0.481%"}, {"smiles": "Cc1cc(C(=O)N2CCN(c3ccccn3)CC2)c(C)o1", "activity change, negative = inhibition": "3.1% [at 2.3 µM]"}, {"smiles": "COc1ccc(C2NC(=S)NC3=C2CCc2ccccc23)cc1OC", "note": "(centres undefined)", "activity change, negative = inhibition": "4.29%"}, {"smiles": "CN(C)CCCN(C(=O)c1ccc(S(=O)(=O)N2CCCCCC2)cc1)c1nc2ccc(Br)cc2s1", "activity change, negative = inhibition": "1.44%"}, {"smiles": "COc1ccc(-c2nc(Cn3c(=O)cc(C)c4c(C)nn(-c5ccccc5)c43)c(C)o2)c(OC)c1", "activity change, negative = inhibition": "0.0062%"}, {"smiles": "N/C(=N\\OC(=O)c1ccc2c(c1)OCO2)c1ccc(Br)cc1", "Potency": "1.69 µM (active)"}, {"smiles": "COCCNC(=O)Nc1ccc2nc(-c3ccco3)c(-c3ccco3)nc2c1", "Potency": "21.3 µM (active)"}, {"smiles": "COC(=O)c1cccc(C(=O)N2CCCC(Nc3ccc4c(c3)OCCO4)C2)c1", "note": "(centres undefined)", "activity change, negative = inhibition": "-1.7%"}, {"smiles": "COc1ccc(C2(Nc3cccc(F)c3)C(=O)c3ccccc3C2=O)cc1", "activity change, negative = inhibition": "1.56%"}]}]}
